# From PubChem
# JMJD2A Tudor: blocks the human JMJD2A Tudor domain; AlphaScreen JMJD2A-Tudor / H3K4me3 peptide binding; Potency, µM (series often up to 114 µM), inactives show at the highest dose activity change, negative = inhibition, hits mostly inhibitors; actives 4.4% (n = 390,000); AID 504339; further: potency means the concentration at half of the fitted maximal effect; on the % scale 0 is the no-effect control and ±100 the full control effect; nearly all actives have a fitted effect of over 50% in size
# HP1b chromo inh: blocks HP1-beta chromodomain binding to methylated histone tails; P83916; AlphaScreen HP1-beta / biotin-H3K9me3 peptide binding; Potency, µM (top dose mostly 114 µM), inactives show at the highest dose activity change, negative = inhibition, actives largely listed as inhibitors; actives 0.56% (n = 390,000); AID 540317; further: potency means the concentration at half of the fitted maximal effect; nearly all actives have a fitted effect of over 70% in size
#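 HP1-beta protein (50 nM final) preincubated 30 min at room temperature with biotinylated H3(1-18)K9me3 peptide (50 nM) in PBS pH 7.4, 0.01% Tween-20, then compound added for 30 min. AlphaScreen streptavidin donor/nickel chelate acceptor beads (10 ug/mL final), 30 min dark, luminescence read.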
# CtBP-E1A inh: CtBP/E1A binding inhibition. AlphaScreen GST-E1A/His-CtBP binding, 1536-well; active compounds read low. activity change, % (test concentration not listed). actives 0.49% (n = 340,000); in the data active means activity change below about -65%; inconclusive means mostly about -30% to -63%; further: on the % scale 0 is the no-effect control and ±100 the full control effect
#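 In 5 uL wells, 23 nL compound meets equimolar GST-E1A and His-CtBP (5X stock 125 nM each) for 2 h, 37 °C. Beads (5X, 50 ug/mL) then 1 h, 37 °C, dark.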
# BAZ2B inh: BAZ2B (human) inhibition | actives 4.4% (n = 360,000) | Q9UIF8 | AID 504333 | AlphaScreen BAZ2B-H3K14Ac peptide displacement | Potency, µM (top dose mostly 114 µM), for the others: at the top dose activity change, negative = inhibition, usual class: inhibitors; further: potency means the concentration at half of the fitted maximal effect; on the % scale 0 is the no-effect control and ±100 the full control effect; nearly all actives have a fitted effect of over 60% in size
#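 Protein-peptide AlphaScreen: BAZ2B 50 nM, b-H3K14Ac 50 nM, 1x PBS pH 7.4 + 0.01% Tween-20. Preincubation 30 min RT; cpd 30 min RT (top 110 uM); beads 20 min RT, light-protected.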
# G9a inh: blocks human histone lysine methyltransferase G9a; AID 504332; G9a H3K9 monomethylation, AlphaScreen, 2 h; actives 8.8% (n = 350,000); Q96KQ7; Potency, µM (doses to about 102 µM), for the others: at the highest dose activity, negative = inhibition, most hits filed as inhibitors; further: potency means the concentration at half of the fitted maximal effect; on the % scale 0 is the no-effect control and ±100 the full control effect; nearly all actives have a fitted effect of over 75% in size
#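 Quantitative HTS format: methyltransferase activity on a biotin-tagged H3K9 peptide is measured by AlphaScreen, using a rabbit anti-monomethyl-H3K9 antibody with streptavidin donor and anti-IgG acceptor beads. Final levels are 20 nM enzyme, 500 nM peptide, 20 uM SAM; 2 h RT.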
# Six1-Eya2 blk: blocks human Six1 binding to Eya2; Q15475+O00167; AlphaScreen GST-Six1/His-Eya2 binding, biochemical; active compounds read low; activity change, % (test concentration not listed); actives 0.56% (n = 360,000); in the data active means activity change below about -65%; inconclusive means mostly about -30% to -63%; further: on the % scale 0 is the no-effect control and ±100 the full control effect
# Target sequence (O00167 whole entry, looked up): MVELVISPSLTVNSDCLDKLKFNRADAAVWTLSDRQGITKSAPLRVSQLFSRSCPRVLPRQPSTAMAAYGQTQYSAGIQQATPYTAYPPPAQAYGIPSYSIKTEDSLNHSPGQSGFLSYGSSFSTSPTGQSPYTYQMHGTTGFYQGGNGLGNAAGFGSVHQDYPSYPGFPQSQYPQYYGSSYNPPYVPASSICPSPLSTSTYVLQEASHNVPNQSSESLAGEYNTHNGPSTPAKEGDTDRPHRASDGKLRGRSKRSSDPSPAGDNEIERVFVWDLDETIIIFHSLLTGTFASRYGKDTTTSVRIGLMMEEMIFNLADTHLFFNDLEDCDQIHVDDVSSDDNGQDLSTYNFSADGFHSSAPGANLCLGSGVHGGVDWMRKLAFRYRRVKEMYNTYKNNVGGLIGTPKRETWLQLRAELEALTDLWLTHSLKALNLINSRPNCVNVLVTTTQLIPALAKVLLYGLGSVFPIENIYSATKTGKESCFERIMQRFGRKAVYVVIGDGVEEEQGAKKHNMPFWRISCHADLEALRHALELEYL
# Target sequence (Q15475 whole entry, looked up): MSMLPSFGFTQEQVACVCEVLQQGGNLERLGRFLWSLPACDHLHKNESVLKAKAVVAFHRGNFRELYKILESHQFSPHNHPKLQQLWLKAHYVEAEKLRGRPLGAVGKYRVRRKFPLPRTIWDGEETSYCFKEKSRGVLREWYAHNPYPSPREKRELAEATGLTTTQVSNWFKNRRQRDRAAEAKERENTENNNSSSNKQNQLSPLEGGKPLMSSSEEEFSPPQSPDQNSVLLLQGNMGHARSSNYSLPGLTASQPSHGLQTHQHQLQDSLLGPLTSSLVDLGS
#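 AlphaScreen luminescence read after one hour at 37 °C in darkness. Pin-transferred compounds met GST-Six1 and His-Eya2 protein (5X stock 250 nM/500 nM) plus glutathione donor and Ni-chelate acceptor beads (5X, 50 ug/mL).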
# Numbers without * were called inactive; ? = inconclusive; . = not tested or not shown; ! = repeats disagree; [ ] = dose if it differs, or a comment. Most compounds without a hit are left out; they make up all but 10% or so of the library. Unless noted, the call rests on the fitted dose curve; in most records, active means well fitted inhibition curve with a large enough effect; inconclusive means small, poorly fitted or top-dose-only effect; inactive means no such curve, though single readings can be large or run the other way.
SMILES,JMJD2A Tudor,HP1b chromo inh,CtBP-E1A inh,BAZ2B inh,G9a inh,Six1-Eya2 blk
NS(=O)(=O)c1ccc(NC2=CC(=O)C(=O)c3ccccc32)cc1,22.4µM*,-8.2%,?,?,.,-3.7
CN(C)CCNC(=O)c1ccc(Sc2ccc(Br)cc2)c([N+](=O)[O-])c1,?,-13.8%,-22.9,-21.8%,35.5µM*,-10.7
O=C(COc1ccc(Br)cc1Br)NC(=S)N1CCCc2ccccc21,50.1µM*,-6.2%,-1.1,50.1µM*,8.91µM*,-16.2
O=C(Nc1ccc(N2CCN(C(=O)c3cccs3)CC2)c(Cl)c1)c1ccco1,-12.2%,17.0%,-9.4,-3.1%,-1.3%,-4.3
CN(C)S(=O)(=O)c1cc(NC(=O)CN2CCN(c3ccc(O)cc3)CC2)ccc1Cl,-13.5%,4.7%,-4.5,?,3.98µM*,-1.8
CN(C)c1ccc(C(C(=O)NCC2CCCO2)N(Cc2ccccc2)C(=O)c2snc(C(N)=O)c2N)cc1 (stereo not given),?,-8.5%,-15.0,?,-19.8%,-11.7
COc1ccc2c(-c3ccc(OCCN4CCCCC4)cc3)c(-c3ccccc3OC)sc2c1,28.2µM*,-33.7%,-22.1,.,.,?
CN(C)c1ccc(CC2C(=O)Nc3ccccc32)cc1 (stereo not given),7.08µM*,28.2µM*,-9.9,?,3.16µM*,-9.8
COc1ccc(NC(=O)COc2ccc(C)c(C)c2)cc1S(=O)(=O)N1CCCCC1,-12.4%,30.5%,-12.7,1.6%,56.2µM*,-21.2
c1ccc(-c2ccccc2OCCCN2CCCCCC2)cc1,20µM*,?,.,56.2µM*,3.55µM*,-2.0
CC(=O)OCC(NC(=O)C(C)NC(=O)OC(C)(C)C)C1OC(n2cc(C)c(=O)[nH]c2=O)C(OC(C)=O)C1OC(C)=O (stereo not given),-0.7%,10.8%,.,.,.,.
Cc1ccc(NC(=O)C(=O)NCCCN2CCOCC2)cc1C,4.8%,53.6%,.,-0.6%,2.2%[59 µM],.
O=C(O)Cc1sc(-c2ccc(Cl)cc2)nc1-c1ccccc1,25.1µM*,?,-1.6,0.5%,-47.2%[12.7 µM],1.7
Cc1cc(NC(=O)CSc2nc(-c3cccs3)cc(C(F)(F)F)n2)no1,-4.8%,17.6%,2.7,-4.5%,-7.3%,-0.9
Cc1cc(C)nc(/N=C(\N)Nc2ccc3c(c2)OCCO3)n1,-14.8%,55.0%,-4.5,15.2%,-8.2%,-5.0
Cc1ccc(CN2CCN(/N=C/c3ccc(Cl)c([N+](=O)[O-])c3)CC2)cc1,44.7µM*,?,?,14.1µM*,14.1µM*,?
Cc1ccc(S(=O)(=O)Nc2nnc(C(C)(C)C)s2)cc1,-5.1%,-2.2%,.,-6.3%,4.47µM*,-1.5
CCCOC(=O)c1c(N)sc2c1CCC2,?,?,-1.4,?,50.1µM*,-0.3
CCN(Cc1ccccc1)C(=O)C1CCN(S(=O)(=O)c2ccc3c(c2)OCCO3)CC1,-13.1%,22.4%,6.5,-10.7%,17.8%,4.7
CCCNC(=S)N1CCN(CC)CC1,1.78µM*,-52.5%,6.2,50.1µM*,10µM*,14.1
CCOc1ccccc1CNC(=O)c1cc(-c2ccc(C)c(C)c2)nc2ccccc12,-7.6%,42.9%,.,4.6%,0.3%[59 µM],.
Cc1ccc(C=C2C(=O)c3ccccc3C2=O)o1,?,?,-11.0,39.8µM*,25.1µM*,-23.9
COc1ccc2c(-c3ccc(OCCN4CCOCC4)cc3)c(-c3ccccc3OC)sc2c1,?,-17.0%,-28.0,.,.,-22.7
O=C(c1cc2c(s1)CCCC2)N1CCN(C(=O)C2CCCO2)CC1 (stereo not given),-5.3%,9.7%,2.4,5.9%,15.8µM*,3.2
CC(=O)N(C)C1=C(O)c2ccccc2C(=O)C1=O,-29.4%,11.3%,-2.8,?,79.4µM*,2.2
SMILES,JMJD2A Tudor,HP1b chromo inh,CtBP-E1A inh,BAZ2B inh,G9a inh,Six1-Eya2 blk
CCc1ccccc1NC(=O)c1cc(S(=O)(=O)N2CCCc3ccccc32)ccc1F,-4.9%,38.4%,.,12.9%,19.8%[59 µM],.
CCCCCCC1CCC(C(=O)NC(C(=O)O)C(C)C)CC1 (stereo not given),-2.4%,23.9%,.,-3.1%,-8.4%[59 µM],.
COc1ccc(C(=O)N2CCN(c3ccc(C)c(C)c3)CC2)cc1OC,-20.4%,26.0%,-5.4,3.2%,-27.8%,-11.8
CCOc1ccc(/C(O)=C2/C(=O)C(=O)N(c3ccccn3)C2c2ccc(C)cc2)c(C)c1 (stereo not given),35.5µM*,?,-2.1,0.8%,50.1µM*,0.7
C=CCn1c(Cc2csc(N)n2)nnc1SCC(=O)OCC,44.7µM*,17.2%,-5.3,28.2µM*,8.9%[59 µM],-16.5
Cc1ccccc1-c1cc(=O)c2c(O)cccc2o1,2.9%,66.0%,3.3,6.8%,21.5%[12.7 µM],8.3
N#C/C(=C(/O)CSc1nnc(Cc2cccs2)n1C1CCCCC1)c1nc2ccccc2[nH]1,-18.2%,28.1%,-12.4,30.7%,?,-13.5
CCC(=O)NC(c1cccc([N+](=O)[O-])c1)c1c(O)ccc2ccccc12 (stereo not given),-13.3%,24.2%,-25.2,-13.6%,-26.3%,4.4
Cc1nn(C)c(C)c1C1Nc2ccccc2C(=O)N1O (stereo not given),-13.0%[57.1 µM],49.8%,9.4,-19.1%,12.6µM*,3.8
COc1ccc(C(=O)N(Cc2ccc(N(C)C)cc2)CC2CCCO2)cc1 (stereo not given),?,21.5%,.,?,11.2µM*,.
O=C(NCc1n[nH]c(=S)n1-c1cccc(C(F)(F)F)c1)c1ccc(S(=O)(=O)N2CCCCC2)cc1,-11.3%,29.0%,-7.9,-14.2%,8.91µM*,1.4
CCOc1ccccc1CNC(=O)C1CCN(c2nn3cc(-c4ccc(F)cc4)nc3s2)CC1,-9.6%,30.3%,.,1.8%,-8.5%[59 µM],.
CCc1ccccc1Nc1cc(C(=O)NCc2ccc(C)cc2)c2ccccc2n1,7.0%,56.2%,.,.,0.2%[59 µM],.
COc1ccc(NC(=O)C2(S(=O)(=O)c3ccc(C)cc3)CC2)c(OC)c1,-8.9%,33.8%,.,-7.2%,-4.3%[59 µM],.
O=C(O)CNC(=O)c1ccc(OC(F)F)cc1,-7.6%,43.4%,9.5,-6.2%,-14.5%[59 µM],6.7
CCn1c(SCC(=O)c2ccc(O)c(O)c2)nnc1-c1ccccc1,?,10.0%,-2.2,?,14.1µM*,-4.3
CCn1c(/C=C/N(C(C)=O)c2ccccc2)[n+](CC)c2ccc(Cl)cc21,-10.1%,9.9%,-4.3,?,79.4µM*,-4.7
CCC(=O)OCC(=O)[C@@]1(OC(=O)CC)[C@@H](C)C[C@@H]2[C@H]3CCC4=CC(=O)C=C[C@]4(C)[C@@]3(F)[C@@H](O)C[C@@]21C,.,.,.,.,2.1%[59 µM],.
